In test [1] the test system is Falciformispora senegalensis CBS197.79. As to the kind of experiment: growth relative to untreated control; higher = less inhibition, active = 20 or less. The method in brief: (§1)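 For each test, a hyphal fragment suspension of M. mycetomatis MM55 or F. senegalensis CBS197.79 was prepared in colourless RPMI 1640 with L-glutamine and MOPS at 68–72% transmission at 660 nm. Exposure to compound at 100 or 25 µM ran for 7 days at 37 °C in 96-well plates, followed by viability reading with MTS (2 h, 490 nm) or resazurin (600 nm). Growth corresponds to metabolic activity relative to the untreated growth control after correction of both with a blank of medium and dye.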

The subject of test [2] is Madurella mycetomatis MM55. The description is as above. The method in brief: as §1

Values without a mark were called inactive.

For eleven molecules, growth results are on record in the supplement of paper PMC11172423.

Consider `CC(Nc1ccc2c(c1)OCCCO2)C(=O)Nc1cc(C(F)(F)F)ccc1N1CCOCC1` (centres undefined), for which the growth in test [1] (25 µM) is 87.5%; in test [1] (100 µM) it was 86.1%; in test [2] (25 µM), 97.8%; in test [2] (100 µM), 125%.
For `Cc1cc2ncc(C(=O)NCC(C)(C)NCC(=O)N3CCC[C@H]3C#N)cn2n1` the same measures were 105%, 102%, 82.4% and 84.8%.
Turning to `COc1ccc(CCN(C)CCCC(C#N)(c2ccc(OC)c(OC)c2)C(C)C)cc1OC` (centres undefined), the growth in test [1] (25 µM) was 110%; in test [1] (100 µM), 98.5%; in test [2] (25 µM), 76.9%; in test [2] (100 µM), 98.8%.
With `CC(N)CCn1c(Nc2cc(Cl)cc(C(F)(F)F)c2)nc2cnc(NC(C)(C)C)nc21` (centres undefined), the growth in test [1] (25 µM) was 19.4% (active); in test [1] (100 µM), 12.8% (active); in test [2] (25 µM), 6.25% (active); in test [2] (100 µM), 5.86% (active).
In the case of `CCN1CCN(Cc2ccc(Nc3ncc(F)c(-c4cc(F)c5nc(C)n(C(C)C)c5c4)n3)nc2)CC1`, the growth is 101% in test [1] (25 µM), 105% in test [1] (100 µM), 80.5% in test [2] (25 µM) and 85.2% in test [2] (100 µM).
`CCSc1ccc2c(c1)N(CCCN1CCN(C)CC1)c1ccccc1S2`: the growth in test [1] (25 µM) is 7.2% (active); in test [1] (100 µM) it was 11.7% (active); in test [2] (25 µM), 3.68% (active); in test [2] (100 µM) it was 3.76% (active).
For `CCOCCCNc1nc2cc(OC)c(OC)cc2c2nc(-c3ccccc3)nn12`, in that order: 93.1%, 89.3%, 95.5% and 120%.
For `Cn1nc(C(=O)Nc2ccc(F)c(Cl)c2)c2c1-c1ccccc1S(=O)(=O)C2`, in that order: 99.8%, 117%, 86.8% and 104%.
For `CC[C@H](Nc1ncnc2[nH]cnc12)c1nc2cccc(F)c2c(=O)n1-c1ccccc1`, in that order: 98%, 98.4%, 103% and 83.5%.
For `CCN1C(=O)N(CCC(C)C)C2(CCN(Cc3cc(O)cc(Cl)c3)CC2)C1=O`, the growth is 91% in test [1] (25 µM), 92.9% in test [1] (100 µM), 99.4% in test [2] (25 µM) and 104% in test [2] (100 µM).
In the case of `CCOc1ccc(C=C2NCCc3cc(OCC)c(OCC)cc32)cc1OCC`, the growth in test [1] (25 µM) was 112%; in test [1] (100 µM) it was 106%; in test [2] (25 µM) it was 73.2%; in test [2] (100 µM), 48%.
